Values joined by “and” are separate entries in the source; they are usually repeats but may differ in a detail not shown here. Equal entries are not always repeated. Records with an inconclusive call do not appear. Active and inactive are the calls of the source. Calls follow the shape of the dose curve; as a rule, active = well fitted activation curve with a large enough effect; inconclusive = small, poorly fitted or top-dose-only effect; inactive = no such curve, though single readings can be large or run the other way.
Potency is read from the fitted curve at half-maximal effect.

This assay deals with Cellular tumor antigen p53 (Homo sapiens) (UniProt P04637). In words: Primary qHTS for small molecule compounds that upregulate eGFP-tagged delta133p53alpha (in N-terminal) cells. (AID 2060322). Also: nearly all actives have a fitted effect of over 75% in size.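 As to activation: cells pre-induced with doxycycline then dosed without doxycycline; series mostly up to about 56 µM; 0% = DMSO vehicle and 100% = reference activator.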 As to conditions: NCI-H358 eGFP-delta133p53alpha fluorescence, 24 h; activation: active compounds read high. The method in brief: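 NCI-H358 cells pre-induced 24 h with 10 ng/ml doxycycline for eGFP-delta133p53alpha, plated dox-free and exposed 24 h at 37C to titrated compounds. Fixed, Hoechst-stained; gated GFP peak intensity by laser scanning cytometry, normalized to DMSO (0%) and 57.5 uM 5-azacytidine (100%).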
Sequence of Cellular tumor antigen p53 (Homo sapiens) (P04637 whole entry, looked up): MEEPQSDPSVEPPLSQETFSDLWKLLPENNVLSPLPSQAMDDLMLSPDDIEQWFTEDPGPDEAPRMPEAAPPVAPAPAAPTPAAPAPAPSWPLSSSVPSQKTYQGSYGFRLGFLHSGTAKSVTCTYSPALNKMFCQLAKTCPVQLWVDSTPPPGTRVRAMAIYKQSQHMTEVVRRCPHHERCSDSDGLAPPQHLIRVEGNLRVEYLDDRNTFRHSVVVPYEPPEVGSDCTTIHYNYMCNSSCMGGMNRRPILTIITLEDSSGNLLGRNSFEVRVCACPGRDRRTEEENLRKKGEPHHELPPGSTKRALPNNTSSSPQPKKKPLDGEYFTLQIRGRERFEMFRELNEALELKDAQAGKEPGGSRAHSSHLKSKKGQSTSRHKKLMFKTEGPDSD
In the case of `CN(C)CCc1c[nH]c2ccc(Cn3cncn3)cc12`, the Potency was 21.7 µM (active).

For `C=CCSCC1Nc2cc(Cl)c(S(N)(=O)=O)cc2S(=O)(=O)N1` (stereo not given), the activation is -36.8% (inactive).

As for `NC(=O)NC(=O)Cc1ccccc1`, the activation is -10% (inactive).

As to `O=[N+]([O-])c1cccc(S(=O)(=O)NCCNS(=O)(=O)c2cccc([N+](=O)[O-])c2)c1`, the activation is 24.3% (inactive).

For the molecule `O=C(O)C(=O)Nc1cccc(C2=NN=N[N]2)c1`, the activation is 19.6% (inactive).

As for `Cc1cc(O)c2c(O)c3c(O)cccc3cc2c1`, the activation is 0.837% (inactive).

With `O=C(OCC(O)CO)c1ccccc1Nc1ccnc2c(C(F)(F)F)cccc12` (stereo not given), the activation is -13.4% (inactive).

Regarding `COc1cc2c(cc1OC)[C@@H]1Cc3ccc(OC)c(OC)c3CN1CC2`, the activation was 19.3% (inactive).

Turning to `COc1cc(NS(=O)(=O)c2ccc(N)cc2)nc(OC)n1`, the activation is -0.195% (inactive).

For `CCCCCOC(=O)Nc1nc(=O)n([C@@H]2O[C@H](C)[C@@H](O)C2O)cc1F` (stereo not given in full), the activation was -14.6% (inactive).

As for `CN(C)CCCSc1ccccc1NC(=O)/C=C/c1ccccc1`, the activation is -10% (inactive).

In the case of `O=C(NCCc1c[nH]c2ccccc12)c1cccnc1`, the activation is 10.9% (inactive).

Consider `CC(C)=CCC/C(C)=C/CO`, for which the activation is -11.9% (inactive).

Consider `CC(C)OC(=O)[C@H](C)N[P@](=O)(OC[C@H]1O[C@@H](n2ccc(=O)[nH]c2=O)[C@](C)(F)[C@H]1O)Oc1ccccc1`, for which the activation was 15% (inactive).

Regarding `C=CCNc1nc(NCC=C)nc(N2CCN(C(c3ccc(F)cc3)c3ccc(F)cc3)CC2)n1`, the activation was -14.2% (inactive).

Take `CC1(C)OC(=O)NC1=O`: the activation was -15.3% (inactive).

Turning to `COc1cc(NC(C)CCCN)c2ncccc2c1` (stereo not given), the Potency was 24.6 µM (active).

For `O=C1C(CCC(O)c2ccc(F)cc2)C(c2ccc(O)cc2)N1c1ccc(F)cc1` (stereo not given), the activation was -15.6% (inactive).

Consider `COc1cc(N2CCN(C)CC2)ccc1Nc1nc(N)c(C(=O)c2c(Cl)cccc2Cl)s1`, for which the activation was -2.41% (inactive).

In the case of `Clc1ccccc1-c1nc(-c2ccncc2)no1`, the activation is 11.7% (inactive).

As to `CC(C)(C)NC(=O)[C@H]1CN(Cc2cccnc2)CCN1C[C@@H](O)C[C@@H](Cc1ccccc1)C(=O)N[C@H]1c2ccccc2C[C@H]1O`, the activation was 18.3% (inactive).

With `CCCCCCCCCCCCCCCC(=O)OC(C)C`, the activation was -15.3% (inactive).

Turning to `C[C@@H]1CC=CC=CC=CC=C[C@@H](O[C@@H]2O[C@H](C)[C@@H](O)[C@H](N)[C@H]2O)C[C@@H]2O[C@](O)(C[C@@H](O)C[C@@H]3O[C@@H]3C=CC(=O)O1)C[C@H](O)[C@@H]2C(=O)O`, the activation was -2.86% (inactive).

As for `C[N+](C)(C)CC[N+]1(C)Cc2c(Cl)c(Cl)c(Cl)c(Cl)c2C1`, the activation was -1.69% (inactive).

In the case of `COC(=O)N/N=C/c1c[n+]([O-])c2ccccc2[n+]1[O-]`, the activation was -30.1% (inactive).

For the molecule `CC[C@H]1CN2CCc3cc(OC)c(OC)cc3[C@H]2C[C@@H]1C[C@@H]1NCCc2cc(OC)c(OC)cc21`, the Potency was 1.37 µM (active).

As to `CC(C)OC(=O)OCOP(=O)(CO[C@H](C)Cn1cnc2c(N)ncnc21)OCOC(=O)OC(C)C`, the activation was -1.51% (inactive) and -14.1% (inactive).

With `CCOC(=O)O[C@]1(C(=O)OCCl)CC[C@@H]2[C@H]3CCC4=CC(=O)C=C[C@]4(C)[C@@H]3[C@@H](O)C[C@@]21C`, the activation is -2.28% (inactive).

Consider `COc1ccc2c(c1)c(CC(=O)OCC(=O)O)c(C)n2C(=O)c1ccc(Cl)cc1`, for which the activation is -15.1% (inactive) and 5.95% (inactive).

On to `NC[C@H]1O[C@H](O[C@H]2[C@H](O)[C@@H](O[C@H]3O[C@H](CO)[C@@H](O)[C@H](N)[C@H]3O)[C@H](N)C[C@@H]2N)[C@H](N)[C@@H](O)[C@@H]1O`, for which the activation is -10.7% (inactive).

For `O=C(O)[C@@H]1[C@H]2C[C@H]3c4[nH]c5ccccc5c4CCN3C[C@@H]2CC[C@@H]1O`, the Potency is 3.09 µM (active).

Turning to `CCC(CC)[C@H](NC(C)=O)[C@@H]1[C@H](O)[C@@H](C(=O)O)C[C@@H]1N=C(N)N`, the activation was 7.36% (inactive).

On to `Nc1ccccc1NC(=O)CCCCCCC(=O)Nc1ccccc1`, for which the activation was -13.4% (inactive).

Consider `Cc1cc(C)c2nc(-c3ccccn3)cc(C(=O)Nc3ccc(S(=O)(=O)Nc4onc(C)c4C)cc3)c2c1`, for which the activation is 8.11% (inactive).

`Oc1c(I)cc(I)c2cccnc12`: the activation is -5.86% (inactive).

For the molecule `CCOC(=O)N[C@@H]1CC[C@@H]2[C@@H](C1)C[C@H]1C(=O)O[C@H](C)[C@H]1[C@@H]2C=Cc1ccc(-c2cccc(F)c2)cn1`, the activation is 8.14% (inactive).

As to `NS(=O)(=O)c1ccc(Cl)c(S(N)(=O)=O)c1`, the activation was -10% (inactive).

In the case of `COc1cc(C(=O)NCc2ccc(OCCN(C)C)cc2)cc(OC)c1OC`, the activation was 1.67% (inactive).

`CCc1cccc2c(CCO)c[nH]c12`: the activation was -27.7% (inactive).

With `CC(=O)Oc1cccc(O)c1`, the activation was 18.6% (inactive).
